# Measured values from PubChem BioAssay.
# Records with an inconclusive call do not appear. For some of these results: Entries with a potency or affinity are not part of this list. Calls of active or inactive are those of the source. Unless noted, how the calls were made is not given here.
# Assays:
# [1] = compounds altering circadian rhythm period length – cell-based, LOPAC library, luminescence reporter (AID 2774); details: circadian reporter cells, at 7 µM, actives lie on both sides;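 further: values are relative to mean of DMSO wells on each plate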
# [2] = tested on: Hepatitis C virus NS3 helicase; experiment: blockers of NS3h binding to ssDNA – biochemical, fluorescence polarization, LOPAC1280 library, primary screen (AID 687035; in the data active means inhibition above about 37%); details: Purified HCV NS3 helicase, Cy5-dT15 ssDNA binding fluorescence polarization; stronger effect = higher value; concentration not given here
# [3] = compounds altering Cy5-DNA-NS3h complex signal – biochemical, LOPAC1280, artefact control for HCV NS3 helicase inhibitor project (AID 687037); details: Cy5-DNA-NS3h complex fluorescence interference counterscreen
# [4] = blockers of cellular phospholipid synthesis – cell-based, LOPAC library, screen 4, primary screen (AID 1347384); details: animal cells, phospholipid biosynthesis inhibition screen; at 10 µM
# [5] = blockers of polyQ-driven CASP3 activation – cell-based (AID 1583); details: polyglutamine-induced caspase-3 activation, cell assay; stronger effect = higher value;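 tested at 10 µM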
# [6] = yeast 75Q aggregation reduction – 75Q-TubU reporter (AID 1593); details: Yeast 75Q polyglutamine aggregation reporter
# [7] = restoration of touch response, mutant HTT neurons – whole organism, C. elegans mechanosensory neurons, N-terminal huntingtin (AID 1599); details: C. elegans polyQ-huntingtin mechanosensory neurons, stronger effect = higher value
# [8] = blockers of cytochrome c efflux from mitochondria – biochemical, purified mitochondria (AID 1603); details: stronger effect = lower value;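 further: mouse liver mitochondria challenged with calcium chloride; signal normalized to the plate average as 100%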
# [9] = polyglutamine aggregate formation blockers (AID 1604); details: polyglutamine-induced protein aggregation inhibition assay; stronger effect = higher value; tested at 2.5 µM
# [10] = glutamate transport activators, MN-1 cells, MN-1 cell line (AID 1612); details: MN-1 motor neuron cells, stronger effect = higher value;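 further: tested at 1 µM final; 0% = mean of DMSO vehicle wells on each plate; positive means more glutamate uptake than control and negative means less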
# [11] = GFP-Q80 aggregate reduction, neuronal-like cells, cell-based, NGF-treated PC12, GFPQ80 (AID 1614); details: PC12 NGF-treated GFP-polyQ80 inclusion reduction;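 further: lower means fewer inclusions and 0 means no inclusions at all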
# [12] = 75Q-TubH aggregate inhibition, S. cerevisiae, yeast (AID 1616); details: S. cerevisiae 75Q-TubH polyglutamine aggregation suppression; stronger effect = higher value
# [13] = viability loss in pontine glioma line – cell-based, SU-DIPG-XVII, MIPE5.0, CellTiter-Glo, qHTS, dose response (AID 1347060; cut-off not given, nearly all actives have AC50 up to about 26 µM;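 on AC50: cells exposed to compound for 48 hours before viability readout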); details: CellTiter-Glo ATP luminescence
# [14] = compounds altering HSF1 focus formation in cells – imaging, Selleck Cancer Library (AID 1347162; in the data active means plate-normalised HSF1 focus index below about 0.46); details: human cells, HSF1 nuclear foci imaging, at 10 µM; SSMD: measured here: HSF1 foci SSMD mean; cell count: measured here: cell number; plate-normalised HSF1 focus index: stronger effect = lower value
# [15] = viability loss in pontine glioma line – cell-based, SU-DIPG-XIII, MIPE4.0, CellTiter-Glo, qHTS, dose response (AID 1347061; cut-off not given, nearly all actives have AC50 up to about 37 µM;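 further: cells exposed to compound for 48 hours before readout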); details: CellTiter-Glo ATP luminescence
compound,measurement,setting,value
CNCCCC1c2ccccc2C=Cc2ccccc21,period change,[1],-0.13 h (inactive)
same,inhibition,[2],-3% (inactive)
same,fluorescence ratio (interference),[3],0.9 (inactive)
same,outcome,[4],inactive
NCCCNCCSP(=O)(O)O,period change,[1],-0.025 h (inactive)
same,inhibition,[2],-3% (inactive)
same,fluorescence ratio (interference),[3],1 (inactive)
same,outcome,[4],inactive
O=C(O)CN(CCN(CC(=O)O)CC(=O)O)CCN(CC(=O)O)CC(=O)O,period change,[1],0.145 h (inactive)
same,inhibition,[2],-2% (inactive)
same,fluorescence ratio (interference),[3],1 (inactive)
same,outcome,[4],inactive
CN(N=O)C(=O)N[C@@H]1[C@@H](O)[C@H](O)[C@@H](CO)O[C@@H]1O,inhibition,[5],-0.83%
same,score,[6],1.48
same,rescue above control,[7],-12.1
same,cytochrome c release ratio,[8],1.09
same,inhibition of aggregation,[9],69%
same,glutamate uptake change,[10],-14.8%
same,inclusion score,[11],2
same,aggregation suppression score,[12],1.03
same,outcome,[13],inactive
COc1c(C)c2c(c(O)c1C/C=C(\C)CCC(=O)OCCN1CCOCC1)C(=O)OC2,AC50,[13],590 nM (active)
same,SSMD,[14],-0.00851
same,cell count,[14],7610
same,plate-normalised HSF1 focus index,[14],0.999 (inactive)
CC(=O)c1ccc2c(c1)N(CCCN(C)C)c1ccccc1S2,outcome,[4],inactive
COc1cc2ncnc(Nc3ccc(F)c(Cl)c3)c2cc1OCCCN1CCOCC1,AC50,[15],38200 nM (active)
same,SSMD,[14],-3.63
same,cell count,[14],5320
same,plate-normalised HSF1 focus index,[14],0.813 (inactive)
O=[N+]([O-])c1ccc(O)c2ncccc12,AC50,[13],6610 nM (active)
CCCCCCCCCCCCCCCCCCCCCCO,outcome,[15],inactive
Cn1c(=O)c2c(ncn2CC2OCCO2)n(C)c1=O,outcome,[13],inactive
CC(C)Cn1cnc2c(N)nc3ccccc3c21,outcome,[13],inactive
CNC1CCCN(c2c(F)cc3c(=O)c(C(=O)O)cn(C4CC4)c3c2OC)C1 (configuration not stated),outcome,[13],inactive
Cc1nc(Nc2ncc(C(=O)Nc3c(C)cccc3Cl)s2)cc(N2CCN(CCO)CC2)n1,AC50,[13],16600 nM (active)
same,SSMD,[14],-0.87
same,cell count,[14],6550
same,plate-normalised HSF1 focus index,[14],0.957 (inactive)
NC(N)=NC(N)=NCCc1ccccc1,outcome,[13],inactive
C#CCN(C)CCCOc1ccc(Cl)cc1Cl,period change,[1],0.03 h (inactive)
same,inhibition,[2],-6% (inactive)
same,fluorescence ratio (interference),[3],1 (inactive)
same,outcome,[4],inactive
COc1ccc2[nH]c(S(=O)Cc3ncc(C)c(OC)c3C)nc2n1 (configuration not stated),outcome,[13],inactive
CN1CCN(c2c(F)cc3c(=O)c(C(=O)O)cn(CCF)c3c2F)CC1,outcome,[15],inactive
COc1cccc2c1C(=O)c1c(O)c3c(c(O)c1C2=O)C[C@@](O)(C(C)=O)C[C@@H]3O[C@H]1C[C@H](N)[C@H](O)[C@H](C)O1,AC50,[13],118 nM (active)
same,SSMD,[14],-15.6
same,cell count,[14],7130
same,plate-normalised HSF1 focus index,[14],0.198 (active)
O=C(CCCCCCC(=O)Nc1ccccc1)NO,AC50,[13],1860 nM (active)
same,SSMD,[14],-0.489
same,cell count,[14],6970
same,plate-normalised HSF1 focus index,[14],0.984 (inactive)
CCCN(CCC)CCc1cccc2c1CC(=O)N2,period change,[1],0.155 h (inactive)
same,inhibition,[2],-3% (inactive)
same,fluorescence ratio (interference),[3],1 (inactive)
same,outcome,[4],inactive
O=C1Cc2cc(CCN3CCN(c4nsc5ccccc45)CC3)c(Cl)cc2N1,inhibition,[2],2% (inactive)
same,fluorescence ratio (interference),[3],1 (inactive)
same,outcome,[4],inactive
CCN(C)C(=O)Oc1cccc([C@H](C)N(C)C)c1,outcome,[15],inactive
O=C(O)[C@H](O)[C@@H](O)[C@H](O[C@@H]1O[C@H](CO)[C@H](O)[C@H](O)[C@H]1O)[C@H](O)CO,outcome,[13],inactive
O=C(O)c1cc(=O)[nH]c(=O)[nH]1,outcome,[13],inactive
CC(C)(Oc1ccc(C2CC2(Cl)Cl)cc1)C(=O)O (configuration not stated),period change,[1],0.045 h (inactive)
same,inhibition,[2],-1% (inactive)
same,fluorescence ratio (interference),[3],1 (inactive)
same,outcome,[15],inactive
same,outcome,[4],inactive
COc1cc2c(c(OC)c1OC)-c1ccc(OC)c(=O)cc1[C@@H](NC(C)=O)CC2,inhibition,[5],-76.8%
same,score,[6],1.26
same,rescue above control,[7],-5.06
same,cytochrome c release ratio,[8],0.87
same,inhibition of aggregation,[9],97.2%
same,glutamate uptake change,[10],-10.3%
same,aggregation suppression score,[12],1.64
same,period change,[1],-0.41 h (inactive)
same,inhibition,[2],-1% (inactive)
same,fluorescence ratio (interference),[3],1 (inactive)
same,AC50,[13],29.5 nM (active)
same,outcome,[4],inactive
CCN(CC)C(=O)c1ccc(O)c(OC)c1,period change,[1],-1.55 h (active)
same,inhibition,[2],0% (inactive)
same,fluorescence ratio (interference),[3],1 (inactive)
same,outcome,[4],inactive
Cc1cc(=O)oc2cc(O)ccc12,AC50,[15],418 nM (active)
OC(CCN1CCCCC1)(c1ccccc1)C1CC2C=CC1C2 (configuration not stated),inhibition,[2],-3% (inactive)
same,fluorescence ratio (interference),[3],1 (inactive)
same,outcome,[15],inactive
same,outcome,[4],inactive
C[C@H]1[C@H](NC(=O)/C(=N/OC(C)(C)C(=O)O)c2csc(N)n2)C(=O)N1S(=O)(=O)O (stereo in doubt),outcome,[15],inactive
CN1CCN(c2c(F)cc3c(=O)c(C(=O)O)cn4c3c2OCN4C)CC1,outcome,[15],inactive
Clc1ccc(Cn2c(CN3CCCC3)nc3ccccc32)cc1,period change,[1],0.175 h (inactive)
same,inhibition,[2],0% (inactive)
same,fluorescence ratio (interference),[3],1 (inactive)
same,outcome,[4],inactive
C[C@@H](O)[C@H]1C(=O)N2C(C(=O)O)=C(SCCN=CN)C[C@H]12,inhibition,[2],-1% (inactive)
same,fluorescence ratio (interference),[3],1 (inactive)
same,outcome,[4],inactive
N=C(N)N1CCc2ccccc2C1,outcome,[4],inactive
CNCCc1ccccn1,inhibition,[5],24.5%
same,score,[6],1.2
same,rescue above control,[7],-9.72
same,cytochrome c release ratio,[8],0.91
same,inhibition of aggregation,[9],75.9%
same,glutamate uptake change,[10],-5.29%
same,inclusion score,[11],2
same,aggregation suppression score,[12],1.84
CC(=O)Oc1cc(C(C)C)c(OCCN(C)C)cc1C,period change,[1],-0.155 h (inactive)
same,inhibition,[2],-6% (inactive)
same,fluorescence ratio (interference),[3],1 (inactive)
same,outcome,[4],inactive
CN(C(=O)CN(CCO)CC(=O)N(C)C(C)(C)Cc1ccccc1)C(C)(C)Cc1ccccc1,inhibition,[5],-62.8%
same,score,[6],1.1
same,rescue above control,[7],0
same,cytochrome c release ratio,[8],5.27
same,inhibition of aggregation,[9],66.7%
same,glutamate uptake change,[10],-0.7%
same,aggregation suppression score,[12],1.14
CC(=O)N[C@@H](CC(C)C)C(=O)O,inhibition,[5],23.7%
same,score,[6],0.82
same,rescue above control,[7],14.2
same,cytochrome c release ratio,[8],1.03
same,inhibition of aggregation,[9],74.7%
same,glutamate uptake change,[10],2.89%
same,inclusion score,[11],2
same,aggregation suppression score,[12],0.909
Cc1c(N)c(=O)n(-c2ccccc2)n1C,inhibition,[5],13.4%
same,score,[6],1.65
same,rescue above control,[7],-0.44
same,cytochrome c release ratio,[8],0.9
same,inhibition of aggregation,[9],81.5%
same,glutamate uptake change,[10],-10.8%
same,inclusion score,[11],1
same,aggregation suppression score,[12],1.31
CN(C)CC/C=C1\c2ccccc2Sc2ccc(Cl)cc21,inhibition,[5],3.29%
same,score,[6],0.95
same,rescue above control,[7],0
same,cytochrome c release ratio,[8],1.06
same,inhibition of aggregation,[9],59.1%
same,glutamate uptake change,[10],14.9%
same,aggregation suppression score,[12],0.956
